Sampled rows, rich in hits. Any-hit rate of the full collection: about 2.4%.
SmPrx2 inh: inhibitors of Schistosoma mansoni peroxiredoxin 2 | S. mansoni Prx2 activity coupled to TGR/GSH (TGR is thioredoxin glutathione reductase), NADPH fluorescence loss, qHTS | Potency, µM | 0.07% of 65,000 active | AID 448
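Activity is read as the drop in NADPH fluorescence (365/450 nm), recorded every 30 sec for 8 min after H2O2 addition. Prx2 is coupled to TGR-driven NADPH oxidation through glutathione, in phosphate buffer pH 7.4.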
AmpC nodet inh: blocks E. coli AmpC beta-lactamase in absence of detergent; AID 585; 1.8% of 71,000 active; P00811; Potency, µM (doses to about 28.7 µM); AmpC nitrocefin hydrolysis, absorbance 480 nm, no detergent
Target sequence (P00811 whole entry, looked up): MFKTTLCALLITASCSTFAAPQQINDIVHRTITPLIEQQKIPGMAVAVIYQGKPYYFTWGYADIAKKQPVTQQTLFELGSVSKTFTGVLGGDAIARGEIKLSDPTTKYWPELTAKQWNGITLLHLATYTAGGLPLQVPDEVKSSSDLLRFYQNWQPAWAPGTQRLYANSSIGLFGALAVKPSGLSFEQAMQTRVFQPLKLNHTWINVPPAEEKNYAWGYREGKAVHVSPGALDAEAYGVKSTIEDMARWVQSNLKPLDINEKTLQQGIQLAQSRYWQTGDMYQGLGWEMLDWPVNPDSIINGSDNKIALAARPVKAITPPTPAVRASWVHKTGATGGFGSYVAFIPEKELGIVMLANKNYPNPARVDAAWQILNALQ
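AmpC in 20 mM phosphate buffer pH 7.0 was preincubated 15 min at room temperature with compounds. Nitrocefin (800 uM stock) was then added and hydrolysis followed at 480 nm every 20 s for 4 min.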
Anthrax LT inh: inhibitors of anthrax lethal toxin internalization; Cells, anthrax lethal toxin internalization, FRET ratio (460/530); Potency, µM (highest dose often 40 µM), actives largely listed as inhibitors; 0.67% of 70,000 active; note: nearly all actives have a fitted effect of over 50% in size
AmpC det inh: AmpC beta-lactamase inhibition, detergent assay; P00811; purified AmpC, nitrocefin hydrolysis with detergent; Potency, µM (highest dose often 28.7 µM); 0.09% of 71,000 active; active = well fitted curve in the direction sought with a large enough effect; inconclusive = small, poorly fitted or top-dose-only effect
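E. coli AmpC (5.3 nM) in 20 mM phosphate pH 7.0 with 0.01% Triton X-100, preincubated 15 min RT with compound; nitrocefin (2 uL of 800 uM stock) hydrolysis followed by 480 nm absorbance every 20 s over 4 min.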
Numbers stand for hits; n = inactive; u = inconclusive; x = not tested or not shown; [ ] = dose if it differs, or a comment. Unless noted, calls come from the whole dose curve.

SMILES	SmPrx2 inh	AmpC nodet inh	Anthrax LT inh	AmpC det inh
COc1ccccc1CNC(=O)c1cc2sccc2n1C	n	n	u	n
CCOC(=O)N1CCN(c2c(N3CCOCC3)c(=O)c2=O)CC1	n	4µM[single pt active]	n	n
CCCN1C(=O)c2cc(C(=O)Nc3ccccc3CC)ccc2C1O (stereo unspecified)	n	4µM[single pt active]	n	n
COc1ccc(NC(=O)NCCN2C(=O)C3C4C=CC(C4)C3C2=O)cc1 (stereo unspecified)	n	2.51µM[single pt active]	n	n
NC(=O)C1(N2CCCCC2)CCN(C(=O)c2cccs2)CC1	n	4µM[single pt active]	n	n
CCN(CC)S(=O)(=O)c1ccc(NC(=O)Cn2c(=O)sc3ccccc32)cc1	n	u	n	n
COCCNC(=O)c1ccc(CS(=O)(=O)c2c(Cl)cccc2Cl)o1	n	n	n	n
COc1ccccc1CNc1nc(-c2cccc(NS(C)(=O)=O)c2)nc2ccccc12	n	n	13µM	n
Nc1cccc(B(O)O)c1	x	x	n	x
CN(C)CCCn1cc(C2=C(c3c[nH]c4ccccc34)C(=O)NC2=O)c2ccccc21	n	n	0.4µM	n
CC1(C)Cc2c(sc3nc(SCC(=O)N4CCOCC4)nc(N)c23)CO1	n	n	7.94µM	n
O=C(NCCN1C(=O)C2C3C=CC(C3)C2C1=O)N1CCCCC1 (stereo unspecified)	n	3.98µM[single pt active]	n	n
CCN1C[C@@]2(C)CC[C@H](O)[C@@]34[C@@H]5C[C@H]6[C@H](O)[C@@H]5[C@](O)(C[C@@H]6OC)[C@H](C[C@@H]23)[C@H]14	n	n	u	n
Cc1cc(C)nc(SCC(=O)Nc2ccc(S(=O)(=O)Nc3onc(C)c3C)cc2)n1	n	n	n	n
Cc1nc2ccccc2c2oc(C(=O)NCCN3CCN(C)CC3)cc12	n	n	u	n
Cc1cc(NC(=O)Cc2cccs2)no1	n	12.6µM	n	n
CO/N=C(\C(=O)N[C@@H]1C(=O)N2C(C(=O)O)=C(COC(N)=O)CS[C@@H]12)c1ccco1	n	0.04µM	u	0.079µM
Cc1ccnc(SCC(=O)Nc2oc(-c3ccccc3)c(-c3ccccc3)c2C#N)n1	n	u	u	n
CCOC(=O)C1CCN(CC(O)COc2ccc(C(C)(C)C)cc2)CC1 (stereo unspecified)	n	n	n	n
COc1cccc(C(=O)Nc2ccc(C)cc2)c1	n	n	n	n
Cc1c2ccncc2c(C)c2c1[nH]c1ccccc12	n	n	5µM	n
O=C(NCCN1C(=O)C2C3C=CC(C3)C2C1=O)NCc1ccccc1 (stereo unspecified)	n	3.98µM[single pt active]	n	n
CCOC(=O)c1c(CN(CC)CC)oc2cc(Br)c(O)cc12	n	4µM[single pt active]	u	n
O=C(CCN1C(=O)C2C3C=CC(C3)C2C1=O)NCC1CCCO1 (stereo unspecified)	n	n	n	n
O=C(CCN1C(=O)C2C3C=CC(C3)C2C1=O)NCCN1CCCc2ccccc21 (stereo unspecified)	n	n	n	n
SMILES	SmPrx2 inh	AmpC nodet inh	Anthrax LT inh	AmpC det inh
O=C(Nc1nnc(C2CC2)s1)c1cccc(S(=O)(=O)N2CCc3ccccc32)c1	n	10µM	n	n
O=C(O)c1c2c(c(O)c3c1CN(C1CCCCC1)CO3)OCN(C1CCCCC1)C2	n	n[5.75 µM]	n[8 µM]	n[5.75 µM]
CNC(=O)[C@@H]1O[C@@H](n2cnc3c(NCc4ccc(N)cc4)ncnc32)[C@@H](O)[C@H]1O	n	n	n	n
COc1ccc(-c2noc(C3CCCN(C(=O)CCc4ccccc4)C3)n2)cc1 (stereo unspecified)	n	n	n	n
Cc1ccc(Nc2nc(N3CCOCC3)c3ccccc3n2)cc1	n	n	n	n
Clc1ccc2c(NC3CCC(N4CCCCC4)CC3)ccnc2c1 (stereo unspecified)	n	n[5.75 µM]	2.5µM	n[5.75 µM]
CC(C)C(NS(=O)(=O)c1ccc2c(c1)oc(=O)n2C)C(=O)N1CCN(c2ccccc2F)CC1 (stereo unspecified)	n	4µM[single pt active]	u	n
Cc1ccccc1NC(=O)NCCN1C(=O)C2C3C=CC(C3)C2C1=O (stereo unspecified)	n	2µM[single pt active]	n	n
NCCC1([N+](=O)[O-])CCNCC1	n	n[5.75 µM]	u	n[5.75 µM]
Cc1ccc(S(=O)(=O)Nc2cccc(-c3cn4ccsc4n3)c2)cc1	n	6.3µM	u	n
COc1ccc(S(=O)(=O)NCCSCc2ccco2)cc1	n	12.6µM[single pt active]	n	n
COc1ccc(-c2noc(-c3cc(Cl)ccc3Cl)n2)cc1OC	n	n	n	n

Screens deposited in PubChem by National Center for Advancing Translational Sciences (NCATS).
